Results published in PubChem BioAssay (Tox21).
Results filed as inconclusive are left out. Where a call stands in place of a potency, no number is given. Where a structure was tested more than once in an assay, its records may differ in their call. Active and inactive are the calls of the source. The call rests on the fitted dose curve; in most records, active means well fitted curve in the direction sought with a large enough effect in the repeat runs; inconclusive means weak or mixed curves; inactive means no such curve, though single readings can be large; an effect the other way counts as inactive or inconclusive.

Tested on: not listed separately
Assay: qHTS assay to identify small molecule antagonists of the androgen receptor (AR) signaling pathway using the MDA cell line in the presence of 0.5 nM R1881 - cell viability counter screen (AID 1259242); further: nearly all actives have a fitted effect of over 45% in size
Details: MDA-kb2 viability, CellTiter-Fluor protease fluorescence, 16 h; series mostly up to 92.4 µM
In short: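 Concentration-response screen of compounds for toxicity in MDA-kb2 reporter cells: 16 hr at 37C with 0.5 nM R1881, endpoint live-cell protease fluorescence measured in the reporter wells.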
Potency means the concentration at half of the fitted maximal effect.

Question: With `O=C(O)CCC(=O)O` as the compound, how does the Potency read?
Answer: Its Potency is “inactive”.

Question: With `Oc1ccc(/C=C/c2cc(O)cc(O)c2)cc1` as the compound, how does the Potency read?
Answer: Its Potency is “inactive”.

Question: Which Potency does the source give for `Cc1ccc(C)c(OCCCC(C)(C)C(=O)O)c1` here?
Answer: Its Potency is “inactive”.

Question: Which Potency does the source give for `CC(O)CN(CCN(CC(C)O)CC(C)O)CC(C)O` (stereo not given) here?
Answer: The Potency was “inactive”.

Question: Which Potency does the source give for `CCCCCCCCCCCCCCCC(=O)O` here?
Answer: The Potency was “inactive”.

Question: Which Potency does the source give for `O=C(O)C(=O)O` here?
Answer: The Potency was “inactive”.

Question: With `NC(=O)c1cnccn1` as the compound, how does the Potency read?
Answer: The Potency was “inactive”.

Question: Which Potency does the source give for `Cc1ccccc1C(OCCN(C)C)c1ccccc1` (stereo not given) here?
Answer: The Potency was “inactive”.

Question: Which Potency does the source give for `c1ccc2[nH]ccc2c1` here?
Answer: The Potency was 9.53 µM (active) and inactive.

Question: For `CC(C)(Oc1ccc(C2CC2(Cl)Cl)cc1)C(=O)O` (stereo not given), which Potency is on record?
Answer: Its Potency is “inactive”.

Question: For `CCCC(CCC)C(=O)O`, which Potency is on record?
Answer: Its Potency is “inactive”.

Question: For `O=C(O)CS`, which Potency is on record?
Answer: Its Potency is “inactive”.

Question: For `COc1c2occc2cc2ccc(=O)oc12`, which Potency is on record?
Answer: The Potency was “inactive”.

Question: Which Potency does the source give for `O=c1ccc2ccccc2o1` here?
Answer: Its Potency is “inactive”.

Question: Which Potency does the source give for `CCC1(c2ccccc2)C(=O)NCNC1=O` here?
Answer: The Potency was “inactive”.

Question: For `CCCNC(=O)NS(=O)(=O)c1ccc(Cl)cc1`, which Potency is on record?
Answer: The Potency was “inactive”.

Question: For `O=c1cc[nH]c(=S)[nH]1`, which Potency is on record?
Answer: The Potency was “inactive”.

Question: Which Potency does the source give for `NC(=O)c1ccccc1O` here?
Answer: The Potency was “inactive”.

Question: With `Cn1cc[nH]c1=S` as the compound, how does the Potency read?
Answer: The Potency was “inactive”.

Question: Which Potency does the source give for `Cn1c(=O)c2[nH]cnc2n(C)c1=O` here?
Answer: The Potency was “inactive”.

Question: Which Potency does the source give for `Cc1cc(=O)[nH]c(=S)[nH]1` here?
Answer: Its Potency is “inactive”.

Question: With `COc1ccc2[nH]cc(CCNC(C)=O)c2c1` as the compound, how does the Potency read?
Answer: The Potency was “inactive”.

Question: With `CC(C)[C@@H]1CC[C@@H](C)C[C@H]1O` as the compound, how does the Potency read?
Answer: The Potency was “inactive”.

Question: Which Potency does the source give for `Nc1ccn([C@H]2CC[C@@H](CO)O2)c(=O)n1` here?
Answer: The Potency was “inactive”.

Question: Which Potency does the source give for `CC(=O)OCC(COC(C)=O)OC(C)=O` here?
Answer: Its Potency is “inactive”.

Question: With `O=C(O)c1cc(N=Nc2ccc(S(=O)(=O)Nc3ccccn3)cc2)ccc1O` as the compound, how does the Potency read?
Answer: Its Potency is 27.4 µM (active) and inactive.

Question: Which Potency does the source give for `O=C1NC(=O)c2ccccc21` here?
Answer: The Potency was “inactive”.

Question: Which Potency does the source give for `O=C(C1CCCCC1)N1CC(=O)N2CCc3ccccc3C2C1` (stereo not given) here?
Answer: Its Potency is “inactive”.

Question: For `Cc1ccc(S(=O)(=O)NC(=O)NN2CCCCCC2)cc1`, which Potency is on record?
Answer: The Potency was “inactive”.

Question: For `O=C(O)c1cccc([N+](=O)[O-])c1`, which Potency is on record?
Answer: The Potency was “inactive”.

Question: For `CC(=O)NS(=O)(=O)c1ccc(N)cc1`, which Potency is on record?
Answer: Its Potency is “inactive”.

Question: For `O=C(O)c1cccnc1`, which Potency is on record?
Answer: The Potency was “inactive”.

Question: For `CC(O)CO` (stereo not given), which Potency is on record?
Answer: Its Potency is “inactive”.

Question: With `CCCC(O)C(CC)CO` (stereo not given) as the compound, how does the Potency read?
Answer: The Potency was “inactive”.

Question: For `CC(=O)Nc1nnc(S(N)(=O)=O)s1`, which Potency is on record?
Answer: The Potency was “inactive”.

Molecular target: Androgen receptor (Homo sapiens) (UniProt P10275)
Sequence (P10275 whole entry, looked up): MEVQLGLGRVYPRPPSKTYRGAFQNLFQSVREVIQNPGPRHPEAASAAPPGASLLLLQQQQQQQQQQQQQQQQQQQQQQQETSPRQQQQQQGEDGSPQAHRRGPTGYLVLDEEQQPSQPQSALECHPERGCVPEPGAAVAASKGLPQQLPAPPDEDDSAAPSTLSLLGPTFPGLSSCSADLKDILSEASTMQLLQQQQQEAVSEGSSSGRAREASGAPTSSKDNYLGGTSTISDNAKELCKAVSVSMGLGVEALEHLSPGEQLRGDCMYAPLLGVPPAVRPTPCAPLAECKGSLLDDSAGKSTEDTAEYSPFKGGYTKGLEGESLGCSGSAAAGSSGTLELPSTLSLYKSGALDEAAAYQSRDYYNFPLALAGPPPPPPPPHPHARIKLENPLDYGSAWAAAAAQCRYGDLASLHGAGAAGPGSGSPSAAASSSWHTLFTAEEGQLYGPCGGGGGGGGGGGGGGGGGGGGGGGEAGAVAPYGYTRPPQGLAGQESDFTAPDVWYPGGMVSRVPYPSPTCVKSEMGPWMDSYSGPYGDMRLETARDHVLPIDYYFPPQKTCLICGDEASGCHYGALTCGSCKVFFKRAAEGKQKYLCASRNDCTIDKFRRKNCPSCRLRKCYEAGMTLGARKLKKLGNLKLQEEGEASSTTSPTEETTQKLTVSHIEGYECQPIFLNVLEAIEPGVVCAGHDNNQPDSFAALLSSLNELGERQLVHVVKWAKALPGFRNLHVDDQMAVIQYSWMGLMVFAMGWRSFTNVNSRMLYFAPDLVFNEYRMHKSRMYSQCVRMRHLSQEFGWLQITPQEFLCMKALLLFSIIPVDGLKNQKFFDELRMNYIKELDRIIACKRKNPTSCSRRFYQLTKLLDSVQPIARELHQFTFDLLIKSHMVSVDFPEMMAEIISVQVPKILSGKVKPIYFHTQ
Assay: qHTS assay to identify small molecule antagonists of the androgen receptor (AR) signaling pathway using the MDA cell line in the presence of 0.5 nM R1881 (AID 1259243); further: nearly all actives have a fitted effect of over 50% in size
Details: MDA-kb2 MMTV-luciferase, R1881 0.5 nM, 16 h; series mostly up to 92.4 µM
In short: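 With R1881 held at 0.5 nM (final), compound effects on MMTV-luciferase expression in MDA-kb2 cells were scored by luminescence after a 16 hr, 37C incubation.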

Question: Which Potency does the source give for `Oc1ccc(/C=C/c2cc(O)cc(O)c2)cc1` here?
Answer: Its Potency is “inactive”.

Question: For `Cc1ccc(C)c(OCCCC(C)(C)C(=O)O)c1`, which Potency is on record?
Answer: Its Potency is “inactive”.

Question: For `c1ccc2[nH]ccc2c1`, which Potency is on record?
Answer: Its Potency is 2.39 µM (active) and inactive.

Question: For `CC(C)(Oc1ccc(C2CC2(Cl)Cl)cc1)C(=O)O` (stereo not given), which Potency is on record?
Answer: Its Potency is “inactive”.

Question: Which Potency does the source give for `CC(C)[C@@H]1CC[C@@H](C)C[C@H]1O` here?
Answer: The Potency was “inactive”.
